Five compounds from PubChem BioAssay (EPA / NIEHS) can be followed below.

As a reminder, the AC50 is the concentration giving half of the maximal activity seen.

Where “and” joins values, the source holds several entries; their conditions need not be identical. Identical values can stand only once. Records with an inconclusive call do not appear. Some structures have more than one record in an assay (separate samples or runs), and their calls can disagree. Calls of active or inactive are those of the source. How the source made its calls, unless noted: active means hit-call score of the fitted dose curve at least 0.9, where 1 is the maximum; inactive means score below 0.9.

Assay [1] addresses Glucocorticoid receptor (Homo sapiens) (UniProt P04150). In words: ATG_GR_TRANS: Attagene TRANS-FACTORIAL HepG2 Assay for human Glucocorticoid Receptor (GR) (AID 2282978; active means hit-call score of the fitted dose curve at least 0.9, where 1 is the maximum;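 further: activators score as hits since higher reporter transcript over DMSO is fitted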). To be noted: HepG2 Attagene TRANS GR reporter, mRNA transcription. The method in brief:
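Readout is reporter transcript from a chimeric GR-Gal4 acting on GAL4-UAS in transfected human HepG2 liver cells after 24 h exposure, quantified by RT-PCR and capillary electrophoresis. Activation fitted upward against DMSO.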

Assay [2] has as its target Oxysterols receptor LXR-beta (Homo sapiens) (UniProt P55055). Nature of the assay: ATG_LXRb_TRANS: Attagene TRANS-FACTORIAL HepG2 Assay for human Liver X Receptor beta (LXRb) (AID 2282981; active means hit-call score of the fitted dose curve at least 0.9, where 1 is the maximum). The note with it: HepG2 Attagene TRANS GAL4-LXRb reporter, mRNA. The method in brief:
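After 24 h chemical treatment of transfected HepG2 cells carrying exogenous NR-Gal4 chimeras, reporter mRNA was quantified by fluorescent RT-PCR and capillary electrophoresis; activity taken as increase over DMSO controls.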

Assay [3] in a line: ATG_M_06_TRANS: Attagene TRANS-FACTORIAL HepG2 Assay for M06 Transcription Factor (Internal Marker) (AID 2282983; active means hit-call score of the fitted dose curve at least 0.9, where 1 is the maximum). The note with it: HepG2 Attagene TRANS M06 internal marker reporter. In outline: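 In this multiplexed HepG2 system, compounds are incubated 24 h with cells carrying GAL4-UAS reporter units. Reporter RNA is amplified and resolved by capillary electrophoresis, and induction is scored against DMSO.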

A short description of assay [4]: ATG_M_32_TRANS: Attagene TRANS-FACTORIAL HepG2 Assay for M32 Transcription Factor (Internal Marker) (AID 2282984; active means hit-call score of the fitted dose curve at least 0.9, where 1 is the maximum;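 further: transcript level of a background control reporter unit measured by RT-PCR and capillary electrophoresis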). The note with it: HepG2 Attagene TRANS M32 internal marker reporter. In outline:
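Internal background reporter in transfected HepG2: after 24 h chemical exposure, RNA reverse-transcribed, reporter cDNA amplified, fluorescently labelled and HpaI-cut, then sized by capillary electrophoresis. Gain of signal fitted against DMSO control.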

Assay [5] has as its target Transcriptional activator Myb (Homo sapiens) (UniProt P10242). Nature of the assay: ATG_Myb_CIS: Attagene CIS-FACTORIAL HepG2 Assay for human Myeloblastosis (Myb) Proto-Oncogene Transcription Factor (AID 2282986). To be noted: HepG2 Attagene CIS-FACTORIAL Myb reporter transcription; actives raise or lower the signal. The method in brief: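 Reporter mRNA is quantified by RT-PCR and capillary electrophoresis 24 h after dosing HepG2 cells transfected with cis-regulated reporter units, which track endogenous transcription factor activity. Gain and loss of signal are fitted versus DMSO baseline.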

Assay [6] addresses Nuclear respiratory factor 1 (Homo sapiens) (UniProt Q16656). In words: ATG_NRF1_CIS: Attagene CIS-FACTORIAL HepG2 Assay for human Nuclear Respiratory Factor 1 (NRF1) Orphan Gene (AID 2282987). The note with it: HepG2 NRF1 cis-element reporter, Attagene multiplex; actives raise or lower the signal. In outline:
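Endogenous NRF1-driven reporter transcription in transfected HepG2 cells after 24 h treatment. Readout: RT-PCR products, 6-FAM labelled and resolved by capillary electrophoresis; changes fitted both directions relative to DMSO.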

The nature of assay [7]: ATG_NFI_CIS: Attagene CIS-FACTORIAL HepG2 Assay for human Nuclear Factor I (NFI) (AID 2282989). The note with it: HepG2 cis-regulatory reporter, NFI response element transcription; actives raise or lower the signal. The method in brief: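 After transient transfection of HepG2 with cis-promoter reporter constructs and 24 h dosing, RNA is reverse-transcribed, amplified, 6-FAM end-labelled and HpaI-digested before capillary analysis. Bidirectional curve fitting against DMSO.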

The target of assay [8] is Myc proto-oncogene protein (Homo sapiens) (UniProt P01106). In words: ATG_Myc_CIS: Attagene CIS-FACTORIAL HepG2 Assay for human Myelocytomatosis (Myc) Proto-Oncogene Transcription Factor (AID 2282990). The note with it: HepG2, Attagene cis-reporter transcription factor activity; actives raise or lower the signal. The method in brief: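 HepG2, transient MRTU transfection (cis promoters, endogenous TFs); 24 h dosing; TriZol RNA → oligo(dT) RT → PCR → 6-FAM primer extension → HpaI cut → CE. Bidirectional fit vs DMSO.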

A short description of assay [9]: ATG_NF_kB_CIS: Attagene CIS-FACTORIAL HepG2 Assay for human Nuclear Factor Kappa B (NF-kB) (AID 2282991). To be noted: HepG2 Attagene cis-factorial NF-kB reporter mRNA; actives raise or lower the signal. In outline:
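Readout is reporter transcript level, gain or loss versus DMSO, measured 24 h post-dose via RT-PCR, fluorescent labelling and capillary electrophoresis. Human HepG2 liver cells carried transiently transfected CIS reporter constructs reflecting endogenous factors.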

Assay [10] is described as follows: ATG_NRF2_ARE_CIS: Attagene CIS-FACTORIAL HepG2 Assay for human Nuclear Factor Erythroid 2 Related Factor 2 (NFR2) response to Antioxidant Response Elements (ARE) (AID 2282992). To be noted: HepG2 Attagene ARE/NRF2 reporter, transcription factor activity; actives raise or lower the signal. In outline:
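Using transiently transfected HepG2 cells exposed for 24 h, reporter mRNA levels were determined by RT-PCR with fluorescent primer extension and capillary electrophoresis, analysed for gain or loss of signal against DMSO.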

Assay [11] is described as follows: ATG_Oct_MLP_CIS: Attagene CIS-FACTORIAL HepG2 Assay for human Octamer-Binding Transcription Factor (Oct) (AID 2282993). The note with it: HepG2 Attagene cis-factorial Oct reporter, mRNA; actives raise or lower the signal. In outline:
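Cells of the HepG2 line express promoter-controlled reporter sequences whose mRNA levels, after 24 h treatment, are measured by RT-PCR and capillary electrophoresis. Increases and decreases are scored relative to DMSO.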

Assay [12] deals with Cellular tumor antigen p53 (Homo sapiens) (UniProt P04637). Nature of the assay: ATG_p53_CIS: Attagene CIS-FACTORIAL HepG2 Assay for human p53 Transcription Factor (AID 2282994). To be noted: HepG2 p53 cis-element reporter, Attagene mRNA; actives raise or lower the signal. In outline: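 In HepG2 cells, reporter transcription units under cis-regulatory promoters were transiently introduced. Following 24 h treatment, RNA was processed to labelled, digested cDNA fragments read by capillary electrophoresis; fitting was bidirectional versus DMSO.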

Assay [13] is described as follows: BSK_3C_TissueFactor: BioMAP Diversity Plus: 3C Assay for Tissue Factor Biomarker Activity (AID 2282997). The note with it: BioMAP 3C HUVEC, tissue factor biomarker readout; actives raise or lower the signal. The method in brief: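 Readout: Tissue Factor ELISA. Cells: human primary umbilical vein endothelium. Time: 24 h after dosing. Analysis: bidirectional fit, DMSO baseline.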

Assay [14] in a line: BSK_3C_uPAR: BioMAP Diversity Plus: 3C Assay for Urokinase-type plasminogen activator receptor (uPAR) Biomarker Activity (AID 2282998). To be noted: BioMAP 3C HUVEC, uPAR biomarker ELISA; actives raise or lower the signal. The method in brief:
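Endothelial primary cells of human umbilical vein origin received test chemical; 24 h later uPAR was assayed by ELISA. Fitting was bidirectional, DMSO as negative control.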
A general note: ELISA stands for enzyme-linked immunosorbent assay.

Assay [15] in a line: BSK_3C_VCAM1: BioMAP Diversity Plus: 3C Assay for Vascular cell adhesion molecule 1 (VCAM1) Biomarker Activity (AID 2282999). The note with it: BioMAP 3C HUVEC, VCAM1 ELISA, cytokine-stimulated; actives raise or lower the signal. In outline:
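Activity fitted in both directions relative to DMSO, with ELISA measurement of the surface marker on primary HUVEC (3C) at 24 h post-treatment; parallel SRB staining (0.1% SRB, TCA-fixed, 560 nm) flagged overt cytotoxicity.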

Assay [16] in a line: BSK_4H_Eotaxin3: BioMAP Diversity Plus: 4H Assay for Eotaxin 3 Biomarker Activity (AID 2283000).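 Further: CCL26 protein level quantified by ELISA in parallel with SRB cytotoxicity check.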 The note with it: primary human endothelial cells (HUVEC); actives raise or lower the signal. In outline: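 HUVEC, 24 h post-dose, ELISA for Eotaxin-3/CCL26. Gain or loss of signal fitted bidirectionally vs DMSO baseline.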
Assay [17] addresses Bile acid receptor (Homo sapiens) (UniProt Q96RI1). Nature of the assay: ATG_FXR_TRANS: Attagene TRANS-FACTORIAL HepG2 Assay for Farnesoid X Receptor (FXR) (AID 2282979; active means hit-call score of the fitted dose curve at least 0.9, where 1 is the maximum;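 further: hits raise reporter mRNA above DMSO so AC50 marks FXR activation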). The note with it: HepG2 Attagene TRANS FXR-GAL4 reporter transcription. The method in brief:
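HepG2 cells transiently transfected with reporter constructs in which a chimeric FXR-GAL4 protein drives a GAL4-UAS reporter; 24 h compound exposure. Reporter mRNA measured by RT-PCR, FAM labelling, HpaI digestion and capillary electrophoresis; gain-of-signal versus DMSO.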

Assay [18] has as its target Hepatocyte nuclear factor 4-alpha (Homo sapiens) (UniProt P41235). Nature of the assay: ATG_HNF4a_TRANS: Attagene TRANS-FACTORIAL HepG2 Assay for human Hepatocyte Nuclear Factor 4 alpha (HNF4a) (AID 2282982; active means hit-call score of the fitted dose curve at least 0.9, where 1 is the maximum). To be noted: HepG2 HNF4a transactivation reporter, mRNA readout. In outline: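 Activity of an exogenous HNF4a–Gal4 fusion scored as induced GAL4-UAS reporter transcripts after 24 h chemical exposure of transfected human HepG2 cells. Read-out via RT-PCR with 6-FAM labelling and capillary electrophoresis; rise over DMSO baseline.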

Assay [19] concerns the target Nuclear receptor subfamily 4 group A member 2 (Homo sapiens) (UniProt P43354). Nature of the assay: ATG_NURR1_TRANS: Attagene TRANS-FACTORIAL HepG2 Assay for human Nuclear Receptor Related Protein 1 (NURR1) (AID 2282985; active means hit-call score of the fitted dose curve at least 0.9, where 1 is the maximum). The note with it: HepG2 Attagene TRANS reporter, mRNA readout. In outline: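 Reporter transcript induction, measured by RT-PCR with fluorescent labelling, HpaI digestion and capillary electrophoresis, after 24 hr dosing of human HepG2 cells transiently expressing an exogenous NR-Gal4 fusion with GAL4-UAS-driven reporters; DMSO as baseline.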

In assay [20] the target is Oxysterols receptor LXR-alpha (Homo sapiens) (UniProt Q13133). Nature of the assay: ATG_LXRa_TRANS: Attagene TRANS-FACTORIAL HepG2 Assay for human Liver X Receptor alpha (LXRa) (AID 2282980; active means hit-call score of the fitted dose curve at least 0.9, where 1 is the maximum). To be noted: HepG2 Attagene TRANS reporter, LXRa transactivation. In outline: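 HepG2 cells were transiently transfected with multiplexed reporter units driven by chimeric LXRa–GAL4 fusion proteins, then dosed for 24 h. Reporter mRNA was quantified by RT-PCR, fluorescent labelling and capillary electrophoresis; gain of signal fitted against DMSO baseline.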

Sequence of Transcriptional activator Myb (Homo sapiens) (P10242 whole entry, looked up): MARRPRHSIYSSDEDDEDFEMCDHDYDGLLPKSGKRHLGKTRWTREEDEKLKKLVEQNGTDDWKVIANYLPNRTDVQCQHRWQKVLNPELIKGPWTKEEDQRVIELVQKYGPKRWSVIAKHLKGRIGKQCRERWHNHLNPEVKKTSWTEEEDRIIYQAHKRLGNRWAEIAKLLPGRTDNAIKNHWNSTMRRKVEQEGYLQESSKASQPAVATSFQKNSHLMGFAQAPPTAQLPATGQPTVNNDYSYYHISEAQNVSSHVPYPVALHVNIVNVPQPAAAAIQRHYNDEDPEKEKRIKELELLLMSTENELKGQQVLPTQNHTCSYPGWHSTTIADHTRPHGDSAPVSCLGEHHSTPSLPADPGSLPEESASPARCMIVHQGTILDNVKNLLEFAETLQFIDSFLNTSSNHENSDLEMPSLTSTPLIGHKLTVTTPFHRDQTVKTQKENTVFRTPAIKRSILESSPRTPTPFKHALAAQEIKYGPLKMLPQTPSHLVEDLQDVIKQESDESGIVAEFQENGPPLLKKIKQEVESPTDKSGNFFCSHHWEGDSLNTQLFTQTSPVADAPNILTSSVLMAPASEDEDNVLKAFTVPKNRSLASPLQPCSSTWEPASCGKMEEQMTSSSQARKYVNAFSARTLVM
Sequence of Glucocorticoid receptor (Homo sapiens) (P04150 whole entry, looked up, the tested form may be a part): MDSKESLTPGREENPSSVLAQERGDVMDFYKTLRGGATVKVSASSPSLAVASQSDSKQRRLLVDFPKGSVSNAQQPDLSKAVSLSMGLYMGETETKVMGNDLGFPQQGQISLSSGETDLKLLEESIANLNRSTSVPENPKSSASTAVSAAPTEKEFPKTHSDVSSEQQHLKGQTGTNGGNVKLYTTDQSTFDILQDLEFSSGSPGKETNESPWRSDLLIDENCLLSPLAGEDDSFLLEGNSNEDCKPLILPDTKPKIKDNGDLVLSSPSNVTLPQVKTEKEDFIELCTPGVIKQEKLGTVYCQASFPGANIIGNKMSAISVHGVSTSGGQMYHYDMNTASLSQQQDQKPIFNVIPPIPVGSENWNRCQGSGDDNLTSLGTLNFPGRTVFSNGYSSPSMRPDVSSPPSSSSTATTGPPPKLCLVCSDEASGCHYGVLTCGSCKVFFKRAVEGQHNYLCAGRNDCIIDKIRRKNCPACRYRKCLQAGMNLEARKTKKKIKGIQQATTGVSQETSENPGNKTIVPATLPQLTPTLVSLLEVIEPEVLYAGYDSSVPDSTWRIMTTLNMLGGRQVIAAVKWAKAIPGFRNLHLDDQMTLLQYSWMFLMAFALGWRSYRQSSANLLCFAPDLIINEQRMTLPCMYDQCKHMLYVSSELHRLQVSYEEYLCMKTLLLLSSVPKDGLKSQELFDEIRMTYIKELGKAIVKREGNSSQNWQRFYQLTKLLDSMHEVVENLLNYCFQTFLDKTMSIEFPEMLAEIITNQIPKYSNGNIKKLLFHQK
Sequence of Oxysterols receptor LXR-beta (Homo sapiens) (P55055 whole entry, looked up, the tested form may be a part): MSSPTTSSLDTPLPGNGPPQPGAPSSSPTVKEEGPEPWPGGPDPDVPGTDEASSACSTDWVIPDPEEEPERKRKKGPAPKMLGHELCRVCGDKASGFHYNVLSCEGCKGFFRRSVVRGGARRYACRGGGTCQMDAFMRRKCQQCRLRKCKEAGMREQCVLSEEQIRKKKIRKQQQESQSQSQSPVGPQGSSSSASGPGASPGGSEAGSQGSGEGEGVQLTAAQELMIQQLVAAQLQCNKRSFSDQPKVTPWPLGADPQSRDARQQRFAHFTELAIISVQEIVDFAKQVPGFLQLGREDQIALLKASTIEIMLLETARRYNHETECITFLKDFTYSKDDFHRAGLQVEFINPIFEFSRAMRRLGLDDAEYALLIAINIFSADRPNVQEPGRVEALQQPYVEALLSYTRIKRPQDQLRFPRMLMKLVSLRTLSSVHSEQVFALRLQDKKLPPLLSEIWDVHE
Sequence of Nuclear respiratory factor 1 (Homo sapiens) (Q16656 whole entry, looked up): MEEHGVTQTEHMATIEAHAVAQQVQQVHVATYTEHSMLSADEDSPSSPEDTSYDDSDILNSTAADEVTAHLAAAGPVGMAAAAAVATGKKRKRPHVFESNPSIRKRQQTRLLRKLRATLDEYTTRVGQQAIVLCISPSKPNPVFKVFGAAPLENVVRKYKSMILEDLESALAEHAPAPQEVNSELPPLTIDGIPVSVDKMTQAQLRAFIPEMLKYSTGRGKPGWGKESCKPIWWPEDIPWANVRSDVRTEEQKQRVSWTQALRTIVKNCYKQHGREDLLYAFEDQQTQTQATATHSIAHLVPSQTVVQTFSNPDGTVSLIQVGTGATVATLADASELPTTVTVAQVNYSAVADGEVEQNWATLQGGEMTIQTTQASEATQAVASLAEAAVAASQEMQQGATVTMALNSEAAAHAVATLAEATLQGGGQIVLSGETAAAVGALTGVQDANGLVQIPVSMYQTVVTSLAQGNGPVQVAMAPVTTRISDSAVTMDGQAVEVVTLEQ
Sequence of Cellular tumor antigen p53 (Homo sapiens) (P04637 whole entry, looked up, the tested form may be a part): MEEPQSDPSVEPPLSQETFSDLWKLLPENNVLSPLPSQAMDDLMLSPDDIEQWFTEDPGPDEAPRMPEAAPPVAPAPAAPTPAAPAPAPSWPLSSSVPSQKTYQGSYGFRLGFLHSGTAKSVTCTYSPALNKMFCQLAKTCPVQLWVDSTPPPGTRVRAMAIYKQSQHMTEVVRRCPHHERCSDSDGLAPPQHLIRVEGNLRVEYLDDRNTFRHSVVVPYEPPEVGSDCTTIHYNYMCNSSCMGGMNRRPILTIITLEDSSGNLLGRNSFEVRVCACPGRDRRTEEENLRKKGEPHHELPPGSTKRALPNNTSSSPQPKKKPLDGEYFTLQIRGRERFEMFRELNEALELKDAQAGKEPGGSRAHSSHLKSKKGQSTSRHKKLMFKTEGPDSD
Sequence of Myc proto-oncogene protein (Homo sapiens) (P01106 whole entry, looked up): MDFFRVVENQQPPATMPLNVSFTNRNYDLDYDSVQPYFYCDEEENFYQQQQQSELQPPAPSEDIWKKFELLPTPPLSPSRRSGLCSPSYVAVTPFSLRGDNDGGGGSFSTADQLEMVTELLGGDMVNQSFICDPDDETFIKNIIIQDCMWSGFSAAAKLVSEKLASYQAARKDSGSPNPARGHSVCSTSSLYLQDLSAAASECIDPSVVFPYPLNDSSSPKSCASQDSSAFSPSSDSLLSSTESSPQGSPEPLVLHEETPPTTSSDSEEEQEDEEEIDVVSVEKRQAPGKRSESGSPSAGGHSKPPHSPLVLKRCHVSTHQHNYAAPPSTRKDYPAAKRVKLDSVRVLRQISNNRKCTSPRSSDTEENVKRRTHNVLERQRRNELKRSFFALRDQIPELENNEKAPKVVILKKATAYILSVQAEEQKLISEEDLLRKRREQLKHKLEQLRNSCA
Sequence of Nuclear receptor subfamily 4 group A member 2 (Homo sapiens) (P43354 whole entry, looked up, the tested form may be a part): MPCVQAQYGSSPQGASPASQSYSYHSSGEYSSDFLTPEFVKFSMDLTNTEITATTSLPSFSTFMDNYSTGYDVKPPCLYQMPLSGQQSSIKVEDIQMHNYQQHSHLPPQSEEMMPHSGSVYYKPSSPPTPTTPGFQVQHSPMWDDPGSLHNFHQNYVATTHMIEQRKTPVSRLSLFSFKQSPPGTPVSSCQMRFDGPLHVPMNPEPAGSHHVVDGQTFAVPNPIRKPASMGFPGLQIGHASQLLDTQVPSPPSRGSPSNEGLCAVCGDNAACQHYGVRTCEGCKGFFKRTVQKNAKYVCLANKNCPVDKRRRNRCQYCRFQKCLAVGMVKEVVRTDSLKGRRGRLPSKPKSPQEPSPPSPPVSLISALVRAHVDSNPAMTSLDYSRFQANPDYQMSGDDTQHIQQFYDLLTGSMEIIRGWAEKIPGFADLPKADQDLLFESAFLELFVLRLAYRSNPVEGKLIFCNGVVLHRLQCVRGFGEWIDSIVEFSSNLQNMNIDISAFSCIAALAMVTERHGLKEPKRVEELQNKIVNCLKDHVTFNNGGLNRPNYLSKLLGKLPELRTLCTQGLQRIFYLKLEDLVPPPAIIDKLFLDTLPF
Sequence of Hepatocyte nuclear factor 4-alpha (Homo sapiens) (P41235 whole entry, looked up, the tested form may be a part): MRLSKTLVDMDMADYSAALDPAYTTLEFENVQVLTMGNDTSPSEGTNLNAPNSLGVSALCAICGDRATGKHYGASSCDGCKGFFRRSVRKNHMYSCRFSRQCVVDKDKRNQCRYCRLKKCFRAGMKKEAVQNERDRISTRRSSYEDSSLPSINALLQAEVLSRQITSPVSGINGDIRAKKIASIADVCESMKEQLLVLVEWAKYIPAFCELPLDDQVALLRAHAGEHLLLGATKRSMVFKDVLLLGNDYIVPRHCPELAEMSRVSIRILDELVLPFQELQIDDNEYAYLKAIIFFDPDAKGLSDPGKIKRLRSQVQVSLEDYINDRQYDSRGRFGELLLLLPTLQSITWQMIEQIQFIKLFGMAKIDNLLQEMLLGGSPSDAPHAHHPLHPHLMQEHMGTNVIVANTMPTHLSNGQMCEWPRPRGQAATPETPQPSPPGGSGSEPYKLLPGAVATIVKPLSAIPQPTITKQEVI
Sequence of Bile acid receptor (Homo sapiens) (Q96RI1 whole entry, looked up, the tested form may be a part): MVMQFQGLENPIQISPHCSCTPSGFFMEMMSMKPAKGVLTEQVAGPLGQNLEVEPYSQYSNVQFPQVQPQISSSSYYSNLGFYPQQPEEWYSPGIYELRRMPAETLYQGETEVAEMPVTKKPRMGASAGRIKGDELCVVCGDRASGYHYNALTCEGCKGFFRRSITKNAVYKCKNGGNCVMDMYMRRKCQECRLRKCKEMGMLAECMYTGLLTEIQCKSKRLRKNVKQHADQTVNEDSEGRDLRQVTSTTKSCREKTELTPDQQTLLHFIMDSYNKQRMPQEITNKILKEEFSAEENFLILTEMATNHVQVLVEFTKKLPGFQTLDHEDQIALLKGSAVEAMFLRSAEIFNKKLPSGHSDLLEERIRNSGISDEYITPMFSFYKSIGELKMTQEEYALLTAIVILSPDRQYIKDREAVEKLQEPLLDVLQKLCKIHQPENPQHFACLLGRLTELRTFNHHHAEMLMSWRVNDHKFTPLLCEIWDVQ

`O=P1(N(CCCl)CCCl)NCCCO1` (stereo unspecified): the result in assay [1], in [2], in assay [3], in assay [4], in [5] and in assay [6] was inactive. The compound was called inactive in [7], in assay [8], in assay [9], in assay [10], in assay [11] and in assay [12]. Besides, the outcome in assay [13], in assay [14], in [15] and in assay [16] was inactive.

In the case of `CO/N=C(/C(=O)OC)c1ccccc1COc1ccccc1C`, the call in [1], in [17], in assay [3], in assay [4], in [5] and in [6] was inactive. The compound was called inactive in [7], in [8], in assay [9] and in assay [12]. The figures for the half-maximal activity concentration (AC50) in [10] and in [11] were 3.96 µM (active) and 21.9 µM (active), respectively.

`CCCCN(CC)C(=O)SCCC`: the outcome in assay [1], in assay [18], in assay [4], in [5], in [6] and in [7] was inactive. Further, the call in [8], in assay [9], in assay [10], in assay [11] and in assay [12] was inactive.

With `CCCCCCCc1ccc(O)cc1`, the compound was classed as inactive in assay [1], in [2], in [18], in assay [3], in assay [4] and in assay [19]. Moreover, the compound was classed as inactive in assay [5], in [6], in [7], in assay [8], in [9] and in assay [10]. Besides, the call in assay [11] was inactive. In addition, the AC50 was 14.1 µM (active) and 7.28 µM (active) and 7.2 µM (active) in assay [10]; 38 µM (active) in assay [13]; 38.2 µM (active) in [14]; 35.1 µM (active) in assay [15].

As for `CC(Cl)CN(C)C` (stereo unspecified), the result in assay [1], in assay [20], in [3], in [4], in [5] and in assay [6] was inactive. The result in assay [7], in assay [8], in assay [9], in assay [11], in [12] and in assay [13] was inactive. The outcome in assay [14] and in [15] was inactive. Further, in assay [10], the AC50 is 28.4 µM (active).
